Results on 17 sequences are retold here after the OligoGym collection.
Further: reference of the scale not given here.

One test concerns the target RSF1. Kind of test: pooled miR-30 sensor sort-seq; sequence = guide strand. The settings on record: shRNA.
With TGTTCTTCTATGTACATTCTGA, the sensor-assay potency score (higher = more potent) came out at 0.345.

As to TAGAATTTGTATCTTTCTCTGA, the sensor-assay potency score (higher = more potent) stood at 0.105.

TTACCAAGGACCATGAACCTGG came in with a sensor-assay potency score (higher = more potent) of 0.217.

As for TTCTTTTGGTACTTCTCCGTTG, the sensor-assay potency score (higher = more potent) is -0.632.

Sequence TTACTTTAGAATTTGTATCTTT displayed a sensor-assay potency score (higher = more potent) of 0.216.

Turning to TTGATCATCTTGTTCTTCTATG, the sensor-assay potency score (higher = more potent) is -0.223.

For TTTGAGATTGTCATCAAACTGA, the sensor-assay potency score (higher = more potent) worked out at 0.222.

The sequence TTGATCTTCAGAAAAGTCTGGC registered a sensor-assay potency score (higher = more potent) of 0.121.

The sequence TTGAGATCCATCACTGATCTTG registered a sensor-assay potency score (higher = more potent) of 0.36.

Regarding TAAGGCAACATCCAAATCCTGC, the sensor-assay potency score (higher = more potent) was -1.12.

In turn, TTCTTTTCTTTCTTCATCCAAA gave a sensor-assay potency score (higher = more potent) of -0.992.

Consider TATTTCTTTACCACGTCGCAAA, for which the sensor-assay potency score (higher = more potent) is -1.15.

The target in another test is RSPH9. The description is as above. The conditions noted are these: shRNA.
As for TATTCTTTAGCTCAACAGGCTC, the sensor-assay potency score (higher = more potent) was -1.09.

As to TTCACCTTCATTCACCTTCTGC, the sensor-assay potency score (higher = more potent) was -0.502.

Sequence TTATTCTTTAGCTCAACAGGCT had a sensor-assay potency score (higher = more potent) of -0.377.

Regarding TAGCTCAACAGGCTCCCTGAAA, the sensor-assay potency score (higher = more potent) is -1.11.

Sequence TTTGGGAATGTCATGCTCCAAG registered a sensor-assay potency score (higher = more potent) of -0.888.
